Inconclusive results are not listed. Entries that show only a call come without a potency. Activity calls are given as the source filed them. Unless noted, calls follow the shape of the dose curve; as a rule, active = well fitted curve in the direction sought with a large enough effect; inconclusive = small, poorly fitted or top-dose-only effect, or another doubt; inactive = no such curve, though single readings can be large; an effect the other way counts as inactive or inconclusive.
Columns and labels:
[1] = target: Calcium and integrin-binding protein 1 (Homo sapiens) (UniProt Q99828); assay: Primary qHTS for Identification of Calcium Integrin Binding Protein 1 (CIB1) Competitor (AID 1508620);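 also: GST tagged CIB1 binding a fluorescein labelled alphaIIb integrin peptide tracer; top concentration of the series differs between compounds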
How it was run: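 CIB1-GST (1 uM final) and compound incubated 15 min at room temperature before adding FITC-alphaIIb peptide tracer (100 nM final). Competition for binding read by fluorescence polarization (ex 480, em 540) after another 15 min at room temperature.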

[2] = Cytotoxicity counterscreen for inhibitors of SARS-CoV-2 cell entry (AID 1645845; calls by dose curve; also: nearly all actives have a fitted effect of over 50% in size); conditions: outcome: dose series up to 57.1 µM unless noted
How it was run: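 48 h compound treatment (after 1 h preincubation), HEK293-ACE2 cells, 37 C/5% CO2; ATP luminescence endpoint; normalized to cell wells and media blanks.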

[3] = Primary qHTS for inhibitors of nuclear receptor binding SET domain protein 2 (NSD2) in an isogenic RCH-ACV NSD2 p.E1099K mutant (9B) (AID 1645876); also: nearly all actives have a fitted effect of over 70% in size; also: potency is read from the fitted curve at half-maximal effect
[4] = Primary qHTS for inhibitors of nuclear receptor binding SET domain protein 2 (NSD2) in an RCH-ACV wild type WT cells (2C) (AID 1645877); also: nearly all actives have a fitted effect of over 70% in size; also: potency is read from the fitted curve at half-maximal effect
[5] = Primary qHTS to identify inhibitors of SARS-CoV-2 cell entry (AID 1645846; calls by dose curve; also: nearly all actives have a fitted effect of over 45% in size; also: potency is read from the fitted curve at half-maximal effect); conditions: activity change, negative = inhibition: at 57.1 µM (top of the series) unless noted
How it was run: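 HEK293-ACE2 (Expi293F, stable hACE2), 1500 cells/well, o/n 37C; cpd 23 nL pin, 1 h; MLV-PP w/ SARS-CoV-2-S (Wuhan-Hu-1, Δ19 C-term); 48 h 37C; Bright-Glo luminescence; normalized vs S-PP and bald PP.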

[6] = Counterscreen qHTS for small molecule stabilizers of the endoplasmic reticulum resident proteome: GLuc-NoTag assay (AID 1508627);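 also: SH-SY5Y cells given compound then 100 nM thapsigargin to empty ER calcium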
How it was run: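 Luminescence of Gaussia luciferase secreted into the medium (coelenterazine, 0.07x final, unlysed cells) was the read-out. Human SH-SY5Y neuroblastoma cells constitutively secreting untagged GLuc received compound for 19 h, then 100 nM thapsigargin for 4 h.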

Chain of Calcium and integrin-binding protein 1 (Homo sapiens) (Q99828 whole entry, looked up): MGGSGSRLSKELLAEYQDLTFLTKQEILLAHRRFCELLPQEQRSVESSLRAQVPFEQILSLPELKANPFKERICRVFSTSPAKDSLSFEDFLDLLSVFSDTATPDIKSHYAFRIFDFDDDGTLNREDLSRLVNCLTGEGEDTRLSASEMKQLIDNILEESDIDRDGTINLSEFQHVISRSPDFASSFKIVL

## O=C1C[C@@H]2OCC=C3CN4CC[C@]56c7ccccc7N1[C@H]5[C@H]2[C@H]3C[C@H]46
[1]
  Potency: inactive
[2]
  outcome: inactive
[3]
  Potency: inactive
[4]
  Potency: inactive

## C/C=C(\C)C(=O)OC1CC2C(C)(C)OC(=O)CC(OC(C)=O)C2(C)C2CC(OC(=O)C(C)C)C3(C)C(c4ccoc4)CC4OC43C12C (centres undefined)
[1]
  Potency: inactive
[3]
  Potency: inactive
[4]
  Potency: inactive

## CN1[C@H]2C[C@H](OC(=O)[C@H](CO)c3ccccc3)C[C@@H]1[C@@H](O)C2
[1]
  Potency: inactive
[3]
  Potency: inactive
[4]
  Potency: inactive

## C/C=C(\C)C(=O)OC1C(C)OC(OC2C(C)OC(OC3CCC4(C)C(=CCC5C4CCC4(C)C(C(C)OC6OC(COC7OC(CO)C(O)C(O)C7O)C(O)C(O)C6O)CCC54O)C3)CC2OC)C(O)C1OC (centres undefined)
[1]
  Potency: inactive
[3]
  activity change, negative = viability loss: -3.12% [at 9.23 µM] (inactive)
[4]
  activity change, negative = cell killing: -10% [at 9.23 µM] (inactive)

## CN[C@H]1[C@H](O)[C@H](O[C@@H]2[C@@H](O)[C@H](O[C@H]3O[C@H]([C@H](C)O)[C@@H](O)[C@H](O)[C@H]3N)[C@@H](N)C[C@H]2N)OC[C@@]1(C)O
[1]
  Potency: inactive
[3]
  Potency: inactive
[4]
  Potency: inactive

## COC1CC(O[C@H]2CC[C@]3(C=O)C4CC[C@]5(C)[C@@H](C6=CC(=O)OC6)CC[C@]5(O)[C@@H]4CC[C@]3(O)C2)OC(C)C1O[C@@H]1O[C@H](CO)[C@@H](O)[C@H](O)[C@H]1O (some centres undefined)
[1]
  Potency: inactive
[3]
  Potency: 54.1 nM (active)
[4]
  Potency: 85.8 nM (active)

## CO[C@@H]1[C@H](O)[C@@H](O[C@@H]2C[C@H]3CC[C@@H]4C(CC[C@]5(C)[C@@H](C6=CC(=O)OC6)CC[C@]45O)[C@@]3(C)[C@H](O)C2)O[C@H](C)[C@@H]1O[C@@H]1O[C@H](CO)[C@@H](O)[C@H](O)[C@H]1O (some centres undefined)
[1]
  Potency: inactive
[3]
  Potency: 121 nM (active)
[4]
  Potency: 304 nM (active)

## COc1cc2c(cc1OC)[C@@]13CCN4CC5=CCO[C@H]6CC(=O)N2[C@H]1[C@H]6[C@H]5C[C@H]43
[1]
  Potency: inactive
[2]
  outcome: inactive
[5]
  activity change, negative = inhibition: -18.2%
[3]
  Potency: inactive
[4]
  Potency: inactive

## CC1=C2C[C@H]3[C@@H](CC=C4C[C@@H](O)CC[C@@]43C)[C@@H]2CC[C@]12O[C@@H]1C[C@H](C)CN[C@H]1[C@H]2C
[1]
  Potency: inactive
[2]
  outcome: inactive
[5]
  Potency: 17800 nM (active)

## COC(=O)C1(C)CCC(O)C2(C)c3c(O)cc(C(C)C)cc3C(O)C(OC(C)=O)C12 (centres undefined)
[1]
  Potency: inactive
[3]
  Potency: inactive
[4]
  Potency: inactive

## CCN1C[C@]2(COC(=O)c3ccccc3N3C(=O)C[C@H](C)C3=O)CC[C@H](OC)[C@@]34[C@@H]5C[C@H]6[C@H](OC)[C@@H]5[C@](O)(C[C@@H]6OC)[C@](O)([C@@H](OC)[C@H]23)[C@@H]14
[1]
  Potency: inactive
[3]
  Potency: inactive
[4]
  Potency: inactive

## C=C(CO)C(=O)O[C@H]1C/C(C)=C/CC/C(CO)=C/[C@H]2OC(=O)C(=C)[C@H]12
[1]
  Potency: inactive
[3]
  Potency: inactive

## O=C(N1CCOCC1)N1CCN(c2ccc(Cl)cc2)CC1
[1]
  Potency: inactive
[3]
  Potency: inactive
[4]
  Potency: inactive

## COC1=CC(=O)O[C@@H](CCc2ccccc2)C1
[1]
  Potency: inactive
[3]
  Potency: inactive
[4]
  Potency: inactive

## C[C@H]1O[C@@H](O[C@H]2C[C@@H](O)[C@]3(CO)C4C(CC[C@]3(O)C2)[C@@]2(O)CC[C@H](C3=CC(=O)OC3)[C@@]2(C)C[C@H]4O)[C@@H](O)[C@@H](O)[C@H]1O (some centres undefined)
[1]
  Potency: inactive
[3]
  Potency: 153 nM (active)
[4]
  Potency: 383 nM (active)

## CCN1C[C@]2(COC)[C@H](O)C[C@H](OC)[C@]34[C@@H]5C[C@]6(O)[C@H](OC(=O)c7ccccc7)[C@@H]5[C@@](O)([C@H]([C@H](OC)[C@H]23)[C@@H]14)[C@@H](O)[C@@H]6OC
[1]
  Potency: inactive
[3]
  Potency: inactive
[4]
  Potency: inactive

## CCC1NC(=O)C2C(Cl)C(Cl)CN2C(=O)C(C(C)O)NC(=O)CC(c2ccccc2)NC(=O)C(CO)NC1=O (centres undefined)
[1]
  Potency: inactive
[3]
  Potency: inactive
[4]
  Potency: inactive

## CC12CCC3C(CCC4(O)CC(O)CCC34C=O)C1(O)CCC2C1=CC(=O)OC1 (centres undefined)
[1]
  Potency: inactive
[3]
  Potency: 258 nM (active)
[4]
  Potency: 515 nM (active)

## CC(C)C1(OO)C=C2C(=O)CC3C(C)(C(=O)O)CCCC3(C)C2CC1 (centres undefined)
[1]
  Potency: inactive
[3]
  Potency: inactive
[4]
  Potency: inactive

## C1=C2CCCN[C@H]2[C@@H]2C[C@H]1[C@H]1CCCCN1C2
[1]
  Potency: inactive
[3]
  Potency: inactive
[4]
  Potency: inactive

## Oc1ccc2c3c1O[C@H]1[C@H](N(CCCl)CCCl)CC[C@@]4(O)[C@@H](C2)N(CC2CC2)CC[C@]314
[1]
  Potency: inactive
[3]
  activity change, negative = viability loss: -5.8% [at 9.23 µM] (inactive)
[4]
  activity change, negative = cell killing: -7.37% [at 9.23 µM] (inactive)

## C/C=C(\C)C(=O)O[C@H]1[C@H](OC(C)=O)[C@]2(CO)[C@H](O)[C@H](O)[C@]3(C)C(=CCC4[C@@]5(C)CC[C@H](O[C@@H]6O[C@H](C(=O)O)[C@@H](O)[C@H](O[C@@H]7OC[C@H](O)[C@H](O[C@@H]8OC[C@H](O)[C@H](O)[C@H]8O)[C@H]7O)[C@H]6O[C@@H]6O[C@H](CO)[C@@H](O)[C@H](O)[C@H]6O)C(C)(C)C5CC[C@]43C)[C@@H]2CC1(C)C (some centres undefined)
[1]
  activity change, negative = inhibition: 1% [at 12.4 µM] (inactive)
[3]
  activity change, negative = viability loss: -4.86% [at 9.23 µM] (inactive)
[4]
  activity change, negative = cell killing: 2.35% [at 9.23 µM] (inactive)

## Cc1cc(C)cc(C(=O)OC2C[C@H]3CC[C@@H](C2)N3C)c1 (some centres undefined)
[6]
  outcome: inactive
